The values that follow come from PubChem BioAssay (Tox21).

The nature of test [1]: Nuclear factor erythroid 2-related factor 2/antioxidant responsive element (Nrf2/ARE) small molecule agonists: qHTS cell viability counter screen in human keratinocytes (AID 1919968; active = well fitted curve in the direction sought with a large enough effect in the repeat runs; an effect the other way counts as inactive or inconclusive; also: nearly all actives have a fitted effect of over 55% in size; also: potency is read from the fitted curve at half-maximal effect). Put shortly:
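Seed 1,500 KeratinoSens cells per well, then incubate 5 h at 37 C/5% CO2. Add compounds in DMSO and incubate 23 h. Add CellTiter-Fluor, wait 1 h and read fluorescence.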

A short description of test [2]: Nuclear factor erythroid 2-related factor 2/antioxidant responsive element (Nrf2/ARE) small molecule agonists: luciferase reporter gene qHTS assay in human keratinocytes (AID 1919969). Also: nearly all actives have a fitted effect of over 35% in size. Also: potency is read from the fitted curve at half-maximal effect.
Test [3] concerns the target Gonadotropin-releasing hormone receptor (Homo sapiens) (UniProt P30968). Kind of test: Human gonadotropin-releasing hormone receptor (GnRHR) small molecule agonists, calcium flux assay in GnRHR-HEK293 cells (AID 1920063). Also: nearly all actives have a fitted effect of over 35% in size. Also: potency is read from the fitted curve at half-maximal effect. Put shortly: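 Cells: HEK293 stably expressing human GnRHR. Steps: overnight (18 h) culture, 1 h calcium dye loading at 37 C, compound addition, kinetic fluorescence read at 480/540 nm. Each compound tested at 15 concentrations in triplicate.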
On the technique in general: Calcium assays in cells follow changes in intracellular calcium, usually with a dye or a luminescent sensor.

Test [4] addresses KiSS-1 receptor (Homo sapiens) (UniProt Q969F8). Kind of test: Human kisspeptin (KISS1R) small molecule agonists, calcium flux assay in KISS1R-HEK293 cells (AID 1920064; active = well fitted curve in the direction sought with a large enough effect in the repeat runs; an effect the other way counts as inactive or inconclusive; also: potency is read from the fitted curve at half-maximal effect). Put shortly:
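Cells plated and incubated 18 h; dye added, 1 h at 37 C; compounds in DMSO pinned in; signal read at 480/540 nm every second for 3 min. Each compound tested at 15 concentrations in triplicate.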

Test [5] can be described thus: p53 small molecule agonists, cell-based qHTS assay with human liver microsomes: qHTS cell viability counter screen (AID 1963579). Also: nearly all actives have a fitted effect of over 45% in size. Also: potency is read from the fitted curve at half-maximal effect. Put shortly: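 p53RE-bla cells (4,000/well) were pre-incubated 5 h at 37 C, then given compounds in DMSO plus human liver microsomes (0.5 mg/mL final) and NADPH (0.5 mg/mL final) for 16 h at 37 C. Viability was read by CellTiter-Glo luminescence.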

Test [6] is described as follows: p53 small molecule agonists, cell-based qHTS assay: qHTS cell viability counter screen (AID 1963581). Also: nearly all actives have a fitted effect of over 45% in size. Also: potency is read from the fitted curve at half-maximal effect. The method, boiled down:
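Cells: HCT-116 with p53 response element-driven beta-lactamase. Treatment: 16 h, 37 C, compounds in DMSO. Read: CellTiter-Glo luminescence after 30 min RT.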
For orientation: Quantitative high-throughput screening tests each substance at several concentrations.

Test [7] has as its target 5-hydroxytryptamine receptor 2A (Homo sapiens) (UniProt P28223). In words: 5-hydroxytryptamine receptor 2A (HTR2A) small molecule antagonists, cell-based qHTS assay (AID 1963586). Also: nearly all actives have a fitted effect of over 45% in size. Put shortly: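 Antagonist-mode intracellular calcium assay: DOI (4 nM) added after 5 min compound pre-incubation at room temperature to dye-loaded HTR2A-CHO cells. Fluorescence followed for 3 min, sampled every second.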

For test [8], the target named is Muscarinic acetylcholine receptor M1 (Homo sapiens) (UniProt P11229). Kind of test: Cholinergic receptor muscarinic 1 (CHRM1) small molecule antagonists, cell-based qHTS assay (AID 1963588). Also: nearly all actives have a fitted effect of over 40% in size. Put shortly: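 CHRM1-CHO calcium-flux assay, antagonist mode. Cells were seeded 18 h, dye-loaded 1 h at 37 C and given compound for 5 min at RT, then acetylcholine was added at 50nM. FDSS fluorescence was read 3 min; 15 concentrations, three runs.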

Test [9] shares this target. Kind of test: Cholinergic receptor muscarinic 1 (CHRM1) small molecule agonists, cell-based qHTS assay (AID 1963589). Also: nearly all actives have a fitted effect of over 35% in size. Also: potency is read from the fitted curve at half-maximal effect. The method, boiled down:
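Agonist-mode qHTS in CHO cells stably carrying human muscarinic M1. Intracellular calcium is tracked by fluorescence every second after compound transfer; each compound runs at 15 concentrations in three independent runs.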

Test [10] is described as follows: cAMP Responsive Elements (CRE) small molecule agonists, cell-based qHTS assay (AID 1963590). Put shortly: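 Agonist mode qHTS in CRE-bla HEK 293T cells: compounds dosed from DMSO for 3 h at 37 C/5% CO2, followed by LiveBLAzer B/G FRET substrate for 2 h at room temperature.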
Test [11] in a line: cAMP Responsive Elements (CRE) small molecule antagonists, cell-based qHTS assay (AID 1963591; active = well fitted inhibition curve with a large enough effect in the signal ratio in the repeat runs, not every such curve was filed as active; the % refers to the signal ratio). Put shortly:
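Antagonist mode: test compounds are co-incubated with the adenylyl cyclase activator NKH477 (0.25 uM final) on CRE-bla HEK293T cells for 3 h at 37 °C, followed by LiveBLAzer substrate loading.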

The target in test [12] is D(2) dopamine receptor (Homo sapiens) (UniProt P14416). Kind of test: Dopamine D2 receptor (DRD2) small molecule agonists, cell-based qHTS assay (AID 1963594). Also: nearly all actives have a fitted effect of over 35% in size. Put shortly: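 HEK293 cells stably expressing human DRD2, pre-treated with PDE inhibitor Ro20-1724 (0.1 mM final) and compound 10 min at room temperature, then stimulated with NKH477 (200nM […]) for 30 min. cAMP read by HTRF (665/620 nm).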

Test [13] shares this target. In words: Dopamine D2 receptor (DRD2) small molecule antagonists, cell-based qHTS assay (AID 1963595; active = well fitted inhibition curve with a large enough effect in the signal ratio in the repeat runs, with a control signal flat; the % refers to the signal ratio; also: potency is read from the fitted curve at half-maximal effect). The method, boiled down: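 Cells were plated and grown for 24 h at 37 °C. Ro20-1724 (0.1 mM final) went in first, then compound for 10 min. NKH477 (200 nM) with quinpirole (12 nM) followed for 30 min at RT, then HTRF detection reagents for 1 h.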
Test [14] in a line: G protein-coupled receptor (GPCR) small molecule agonists, calcium flux assay: HEK293 wild type cell line counter screen (AID 1920065). Put shortly:
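Counter-screen of the Tox21 10K library for non-specific calcium release: dye-loaded cells received compounds in DMSO and were monitored by kinetic fluorescence (480/540 nm, 3 min). Fifteen concentrations, run in triplicate.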

Test [15] in a line: p53 small molecule agonists, cell-based qHTS assay with rat liver microsomes (AID 1963578). The method, boiled down: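 p53RE-bla cells were exposed to compounds together with rat liver microsomes (0.5 mg/mL final) and NADPH (0.5 mg/mL final) for 16 h at 37 C, then read by LiveBLAzer beta-lactamase fluorescence after 2 h at room temperature.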
Test [16] in a line: p53 small molecule agonists, cell-based qHTS assay with rat liver microsomes: qHTS cell viability counter screen (AID 1963580). Also: nearly all actives have a fitted effect of over 45% in size. Also: potency is read from the fitted curve at half-maximal effect. Put shortly: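 Viability is assessed in parallel with the p53 reporter read: HCT-116 p53RE-bla cells receive compounds plus rat microsomes and NADPH (0.5 mg/mL final apiece), incubate 16 h at 37 C, and then CellTiter-Glo luminescence is recorded.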

Test [17] addresses 5-hydroxytryptamine receptor 2A (Homo sapiens) (UniProt P28223). Kind of test: 5-hydroxytryptamine receptor 2A (HTR2A) small molecule agonists, cell-based qHTS assay (AID 1963587). Also: nearly all actives have a fitted effect of over 30% in size. Also: potency is read from the fitted curve at half-maximal effect. Put shortly:
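CHO cells stably expressing human HTR2A, plated 18 h, loaded with calcium dye 1 h at 37 C. Agonist mode: compounds added and intracellular calcium fluorescence recorded kinetically for 2 min at 1 sec intervals.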

Test [18] addresses Beta-2 adrenergic receptor (Homo sapiens) (UniProt P07550). In words: Adrenergic beta2 receptor (ADRB2) small molecule antagonists, cell-based qHTS assay (AID 1963592). Also: series mostly up to about 92 µM; nearly all actives have a fitted effect of over 50% in size. Put shortly: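 Cells (CHO, stable ADRB2 overexpression) incubated 18-20hr at 37C; compounds added from DMSO; agonist mix (1nM isoproterenol, 100uM IBMX, 25uM Ro-20-1724) added; 0.5hr RT; d2-cAMP and anti-cAMP-cryptate added; 1hr RT; 665/615 nm read.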

Test [19] can be described thus: p53 small molecule agonists, cell-based qHTS assay with human liver microsomes (AID 1963577). Put shortly:
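p53RE-bla reporter cells were pre-incubated 5 h at 37 C, then treated with compounds plus human liver microsomes (0.5 mg/mL final) and NADPH (0.5 mg/mL final) for 16 h at 37 C. Beta-lactamase activity was read by LiveBLAzer fluorescence after 2 h at room temperature.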

The nature of test [20]: p53 small molecule agonists, cell-based qHTS assay (AID 1963582; active = well fitted activation curve with a large enough effect in the signal ratio in the repeat runs, not every such curve was filed as active; the % refers to the signal ratio). Put shortly:
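Quantitative HTS in p53RE-bla cells: after a 5 h settling period, compounds delivered in DMSO were left on cells for 16 h at 37 C, and reporter induction was measured as fluorescence following 2 h substrate loading.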

Unmarked numbers belong to inactive results. Results filed as inconclusive are left out. Calls of active or inactive are those of the source. Unless noted, calls follow the shape of the full dose curve.

Chain of KiSS-1 receptor (Homo sapiens) (Q969F8 whole entry, looked up): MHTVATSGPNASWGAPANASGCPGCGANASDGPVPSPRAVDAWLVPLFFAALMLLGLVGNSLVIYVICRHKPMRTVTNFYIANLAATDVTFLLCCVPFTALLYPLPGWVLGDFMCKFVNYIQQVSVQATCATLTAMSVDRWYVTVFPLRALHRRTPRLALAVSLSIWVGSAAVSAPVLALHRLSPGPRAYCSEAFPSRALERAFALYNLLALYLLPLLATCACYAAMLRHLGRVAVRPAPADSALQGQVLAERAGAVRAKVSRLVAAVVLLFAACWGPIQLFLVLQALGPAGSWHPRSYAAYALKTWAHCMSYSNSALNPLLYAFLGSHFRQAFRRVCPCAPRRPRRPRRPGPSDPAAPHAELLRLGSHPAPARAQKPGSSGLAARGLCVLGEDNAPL
Chain of D(2) dopamine receptor (Homo sapiens) (P14416 whole entry, looked up): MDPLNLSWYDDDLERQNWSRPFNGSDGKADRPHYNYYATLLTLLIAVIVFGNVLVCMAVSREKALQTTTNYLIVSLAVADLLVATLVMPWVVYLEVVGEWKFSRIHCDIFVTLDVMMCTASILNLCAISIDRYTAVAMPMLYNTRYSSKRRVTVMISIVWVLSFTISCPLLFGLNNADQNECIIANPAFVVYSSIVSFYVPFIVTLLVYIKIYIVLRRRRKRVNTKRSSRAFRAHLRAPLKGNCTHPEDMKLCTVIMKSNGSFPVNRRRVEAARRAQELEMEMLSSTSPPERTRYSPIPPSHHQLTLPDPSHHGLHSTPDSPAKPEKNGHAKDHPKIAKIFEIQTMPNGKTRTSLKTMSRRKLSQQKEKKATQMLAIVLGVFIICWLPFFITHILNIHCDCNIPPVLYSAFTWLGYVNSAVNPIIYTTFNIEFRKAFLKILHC
Chain of Beta-2 adrenergic receptor (Homo sapiens) (P07550 whole entry, looked up): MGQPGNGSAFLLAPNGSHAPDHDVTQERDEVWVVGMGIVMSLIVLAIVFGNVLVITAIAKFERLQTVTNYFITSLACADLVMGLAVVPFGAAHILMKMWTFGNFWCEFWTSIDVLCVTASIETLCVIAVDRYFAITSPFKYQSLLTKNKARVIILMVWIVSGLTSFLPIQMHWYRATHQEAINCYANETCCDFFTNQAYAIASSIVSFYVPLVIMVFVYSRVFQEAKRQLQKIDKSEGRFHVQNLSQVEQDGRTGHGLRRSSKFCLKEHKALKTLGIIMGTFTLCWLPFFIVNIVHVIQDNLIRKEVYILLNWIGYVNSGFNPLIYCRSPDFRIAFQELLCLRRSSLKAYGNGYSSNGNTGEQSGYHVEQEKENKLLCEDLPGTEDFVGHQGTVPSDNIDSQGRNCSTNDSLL
Chain of Muscarinic acetylcholine receptor M1 (Homo sapiens) (P11229 whole entry, looked up): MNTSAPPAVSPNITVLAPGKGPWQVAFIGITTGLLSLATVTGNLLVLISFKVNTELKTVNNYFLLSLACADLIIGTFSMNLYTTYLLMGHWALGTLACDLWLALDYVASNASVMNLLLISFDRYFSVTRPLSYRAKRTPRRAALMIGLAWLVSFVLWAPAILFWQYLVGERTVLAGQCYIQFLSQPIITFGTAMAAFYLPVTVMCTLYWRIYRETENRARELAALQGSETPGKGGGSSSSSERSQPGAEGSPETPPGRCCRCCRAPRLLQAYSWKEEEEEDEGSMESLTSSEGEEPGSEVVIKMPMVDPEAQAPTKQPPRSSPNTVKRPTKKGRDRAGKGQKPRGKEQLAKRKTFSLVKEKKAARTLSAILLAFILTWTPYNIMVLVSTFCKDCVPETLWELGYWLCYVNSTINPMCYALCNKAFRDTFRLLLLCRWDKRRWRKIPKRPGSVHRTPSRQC
Chain of Gonadotropin-releasing hormone receptor (Homo sapiens) (P30968 whole entry, looked up): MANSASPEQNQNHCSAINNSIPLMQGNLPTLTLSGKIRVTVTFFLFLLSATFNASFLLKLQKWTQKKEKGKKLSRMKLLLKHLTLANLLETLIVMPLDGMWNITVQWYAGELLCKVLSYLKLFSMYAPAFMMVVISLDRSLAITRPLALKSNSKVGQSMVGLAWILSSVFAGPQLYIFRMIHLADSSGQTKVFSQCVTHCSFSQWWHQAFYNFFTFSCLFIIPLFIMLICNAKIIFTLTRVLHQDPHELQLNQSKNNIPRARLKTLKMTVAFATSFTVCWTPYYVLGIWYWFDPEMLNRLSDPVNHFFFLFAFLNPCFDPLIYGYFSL
Chain of 5-hydroxytryptamine receptor 2A (Homo sapiens) (P28223 whole entry, looked up): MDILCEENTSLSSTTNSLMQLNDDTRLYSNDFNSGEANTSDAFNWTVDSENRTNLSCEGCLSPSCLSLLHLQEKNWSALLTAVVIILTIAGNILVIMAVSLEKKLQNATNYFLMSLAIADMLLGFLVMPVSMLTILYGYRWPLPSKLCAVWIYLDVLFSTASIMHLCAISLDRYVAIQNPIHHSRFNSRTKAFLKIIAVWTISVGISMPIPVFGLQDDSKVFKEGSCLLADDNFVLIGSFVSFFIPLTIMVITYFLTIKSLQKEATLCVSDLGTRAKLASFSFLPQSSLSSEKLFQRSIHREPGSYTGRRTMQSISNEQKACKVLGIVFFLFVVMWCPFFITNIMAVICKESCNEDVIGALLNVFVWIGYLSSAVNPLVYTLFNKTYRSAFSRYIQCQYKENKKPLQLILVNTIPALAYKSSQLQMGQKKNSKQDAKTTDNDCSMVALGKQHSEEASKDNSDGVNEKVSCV

For the compound `CN1C(=S)CN=C(c2ccccc2)c2cc(Cl)ccc21`, the Potency entry in [1], in [2], in [3], in test [4], in [5] and in [6] was “inactive” throughout. In addition, the Potency result in test [7], in [8], in test [9], in test [10], in [11] and in [12] was “inactive” in each case. Moreover, in test [13], the Potency entry is “inactive”.

With `Nc1nc(N)nc(N)n1`, the Potency result in test [1], in test [2], in test [3], in [14], in test [15] and in test [5] was “inactive” each time. Also, the Potency entry in test [16], in test [7], in [17], in test [8], in test [9] and in [10] was “inactive” throughout. For the same compound, the Potency entry in test [11], in [18], in test [12] and in test [13] was “inactive” throughout.

Turning to `CC(C)(C)OO`, the Potency entry in test [1], in test [2], in [3], in test [14], in test [19] and in test [15] was “inactive” each time. For the same compound, the Potency result in test [20], in test [7], in test [17], in test [8], in [9] and in test [10] was “inactive” in each case. Also, the Potency result in test [11], in test [18], in test [12] and in test [13] was “inactive” throughout.

`O=C(O)C(F)(F)C(F)(F)C(F)(F)C(F)(F)C(F)(F)F`: the Potency result in test [1], in test [2], in test [3], in test [14], in test [19] and in test [15] was “inactive” throughout. The Potency entry in test [5], in test [16], in test [6], in test [7], in test [9] and in test [10] was “inactive” in each case. Moreover, the Potency entry in test [11], in test [18], in test [12] and in [13] was “inactive” each time.

For the compound `COC(=O)C(C)Oc1ccc(Oc2ccc(Cl)cc2Cl)cc1` (stereo not given), the Potency result in [1], in test [2], in [3], in [14], in [19] and in test [15] was “inactive” each time. Moreover, the Potency result in test [5], in [16], in test [6], in test [7], in test [17] and in [9] was “inactive” throughout. The Potency result in test [10], in test [11], in test [18], in test [12] and in [13] was “inactive” throughout.

Turning to `CCN(CC)C(=S)[S-].CCN(CC)C(=S)[S-].[Zn+2]`, the Potency in test [1] is 0.481 µM (active); in [2] it was 2.41 µM (active); in test [3], 9.69 µM (active); in test [4], 19.3 µM (active); in test [5], 3.21 µM (active); in test [16], 1.61 µM (active). The Potency in test [6] is 4.54 µM (active); in test [17], 19.3 µM (active); in test [9], 13.7 µM (active). In addition, the Potency result in test [7], in test [8] and in test [13] was “inactive” throughout.

On to `CCC[CH2][Sn]([CH2]CCC)([O]C(C)=O)[O]C(C)=O`, for which the Potency in test [1] was 0.219 µM (active); in test [2] it was 0.0978 µM (active). Moreover, the Potency result in [3], in test [14], in [19], in test [15], in [5] and in [16] was “inactive” in each case. For the same compound, the Potency entry in test [6], in test [20], in test [7], in test [17], in [8] and in [9] was “inactive” each time. Further, the Potency result in test [11], in [18], in test [12] and in [13] was “inactive” in each case.

For the compound `N#CC(CCc1ccc(Cl)cc1)(Cn1cncn1)c1ccccc1` (stereo not given), the Potency result in test [1], in test [2], in test [3], in test [14], in test [19] and in test [15] was “inactive” throughout. In addition, the Potency result in [5], in test [16], in test [6], in test [7], in test [17] and in test [9] was “inactive” each time.

Take `O=[N+]([O-])c1cccc2cccc([N+](=O)[O-])c12`: the Potency result in [1], in test [2], in test [3], in test [4], in test [5] and in test [16] was “inactive” throughout. Moreover, the Potency entry in test [6], in test [17], in test [8], in [9], in test [11] and in [18] was “inactive” throughout. The Potency entry in test [12] and in [13] was “inactive” each time.

Consider `CNN`, for which the Potency result in [1], in test [2], in [3], in test [14], in [5] and in test [16] was “inactive” in each case. Also, the Potency entry in test [6], in [7], in test [17], in test [8], in [9] and in test [10] was “inactive” in each case. Besides, the Potency result in [11], in test [18], in [12] and in [13] was “inactive” each time.

Take `[Hg+2].[I-].[I-]`: the Potency in test [1] was 4.33 µM (active); in test [2] it was 1.22 µM (active); in test [3], 43.6 µM (active); in test [5] it was 4.58 µM (active); in test [16] it was 12.9 µM (active); in [6], 18.2 µM (active). Also, the Potency in [17] is 49 µM (active); in test [13], 27.3 µM (active). Moreover, the Potency entry in test [14], in test [19], in test [7] and in [8] was “inactive” throughout.

For `CN(C)c1ccc(N)cc1`, the Potency was 29.9 µM (active) in [1], 8.42 µM (active) in test [2] and 35.5 µM (active) in test [5]. The Potency entry in test [4], in test [14], in [19], in test [15], in test [6] and in test [20] was “inactive” throughout. For the same compound, the Potency entry in test [7], in [17], in test [9] and in test [11] was “inactive” in each case.
